Assay [1] can be described thus: Cell Viability - LYMP2-009 (AID 968).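 Also: cells exposed to compound for 24 h at 37 °C; nearly all actives have a fitted effect of over 55% in size.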 Also: potency is read from the fitted curve at half-maximal effect.
Assay [2] is described as follows: Cell Viability - LYMP2-013 (AID 970).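 Also: cells exposed to compound for 24 h at 37 °C; nearly all actives have a fitted effect of over 55% in size.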 Also: potency is read from the fitted curve at half-maximal effect. The essentials:
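In complete culture medium, human lymphoblastoid cells were dosed for 24 hr at 37 C, with tetraoctylammonium bromide (6.4pM to 92 uM) as positive control. Viability reflects luciferase-based ATP signal; AC50 derived from concentration-response curves.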

A short description of assay [3]: Cell Viability - LYMP2-015 (AID 971). Also: nearly all actives have a fitted effect of over 55% in size. Also: potency is read from the fitted curve at half-maximal effect. The essentials: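 AC50 values reflect Hill-model fits of ATP-based luminescence (CellTiter-Glo) from a human lymphoblastoid line, 2500 cells/well, treated 24 hr at 37 C.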
A short description of assay [4]: Cell Viability - LYMP2-017 (AID 972).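 Also: cells exposed to compound for 24 hours at 37 °C; nearly all actives have a fitted effect of over 55% in size.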 Also: potency is read from the fitted curve at half-maximal effect. The method, boiled down:
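In this qHTS format, lymphoblastoid cells in complete medium receive test compound for a day at 37 C before ATP content is quantified by luciferase luminescence. Reported AC50 figures come from standard Hill-equation curve fitting.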

The nature of assay [5]: Cell Viability - LYMP2-021 (AID 974). Also: potency is read from the fitted curve at half-maximal effect. The method, boiled down:
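In qHTS format, compounds are tested against 2500 lymphoblastoid cells per well for 24 h; viable cell number is inferred from ATP-driven luciferase light, and Hill-equation fitting yields AC50 values.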

Assay [6] in a line: Cell Viability - LYMP2-023 (AID 975). Also: potency is read from the fitted curve at half-maximal effect. The method, boiled down:
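In this qHTS, ATP-based luciferase luminescence (CellTiter-Glo) is quantified in human lymphoblastoid cells after 24 hr compound treatment at 37 C; tetraoctylammonium bromide serves as positive control. Concentration-response curves are Hill-fitted to give AC50.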

Assay [7] in a line: Cell Viability - LYMP2-006 (AID 978).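 Also: cells exposed to compound for 24 hours; nearly all actives have a fitted effect of over 60% in size.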 Also: potency is read from the fitted curve at half-maximal effect. The method, boiled down:
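In this cytotoxicity screen, the human lymphoblastoid line grew in complete medium with test compounds for 24 hr at 37 C. Cellular ATP served as the viability signal.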

Assay [8] in a line: Cell Viability - LYMP2-007 (AID 979).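 Also: cells exposed to compound for 24 h before reading; nearly all actives have a fitted effect of over 60% in size.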 Also: potency is read from the fitted curve at half-maximal effect. The essentials:
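Measured via luciferase-based ATP quantitation: lymphoblastoid cells, 24 hr compound exposure at 37 C, AC50 from Hill fits.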

Assay [9] in a line: Cell Viability - LYMP2-008 (AID 980). Also: nearly all actives have a fitted effect of over 60% in size. Also: potency is read from the fitted curve at half-maximal effect. The method, boiled down:
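Measured: ATP-dependent luminescence, proportional to viable cell number, in human lymphoblastoid cells treated 24 hr with compound in complete culture medium. Values are AC50s from Hill-equation modelling of qHTS titrations.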

A short description of assay [10]: Cell Viability - LYMP2-010 (AID 981). Also: potency is read from the fitted curve at half-maximal effect. The essentials: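 This 24 hr viability screen uses LYMP2-010 lymphoblastoid cells, quantifies ATP via luciferase luminescence, and derives AC50 from Hill fits of qHTS concentration-response data.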
Assay [11] in a line: Cell Viability - LYMP2-012 (AID 982). Also: potency is read from the fitted curve at half-maximal effect.
Assay [12] is described as follows: Cell Viability - LYMP2-014 (AID 983).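 Also: cells exposed to compound for 24 h at 37 °C; nearly all actives have a fitted effect of over 50% in size.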 Also: potency is read from the fitted curve at half-maximal effect. The essentials: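 Quantitative HTS in lymphoblastoid cells: 24 hr compound exposure, then CellTiter-Glo ATP luminescence. Positive control was tetraoctylammonium bromide, 6.4pM to 92 uM.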
Assay [13] is described as follows: Cell Viability - LYMP2-016 (AID 984). Also: potency is read from the fitted curve at half-maximal effect. The method, boiled down:
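Concentration-dependent ATP depletion measured in LYMP2-016 lymphoblastoid cells, 24 h, 37 C; luciferase-based luminescent detection; Hill-equation AC50.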

Assay [14] is described as follows: Cell Viability - LYMP2-018 (AID 985). Also: nearly all actives have a fitted effect of over 50% in size. Also: potency is read from the fitted curve at half-maximal effect. The essentials:
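In this qHTS viability assay, cells are treated for 24 hr and cellular ATP is quantified by luciferase-based luminescence, with tetraoctylammonium bromide as positive control.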

Assay [15] is described as follows: Cell Viability - LYMP2-020 (AID 986). Also: potency is read from the fitted curve at half-maximal effect. The essentials: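 Cells at 2500 per well receive a 24 hr compound exposure at 37 C. Viability is measured as ATP-dependent luciferase luminescence, with AC50 modeled from qHTS concentration-response curves.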
Assay [16] in a line: Cell Viability - LYMP2-022 (AID 987). Also: nearly all actives have a fitted effect of over 55% in size. Also: potency is read from the fitted curve at half-maximal effect. The essentials: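 In this qHTS cytotoxicity screen, compound titrations were incubated 24 hr at 37 C with human lymphoblastoid cells in complete medium. Luciferase-based ATP luminescence provided the viability signal.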
The nature of assay [17]: Cell Viability - LYMP2-026 (AID 989).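 Also: cells exposed to compound for 24 h at 37 °C; nearly all actives have a fitted effect of over 50% in size.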 Also: potency is read from the fitted curve at half-maximal effect. The essentials:
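Acute toxicity screen in complete culture medium, with 24 hr compound exposure at 37 C. Viability read as cellular ATP via luciferase reaction, with tetraoctylammonium bromide (6.4pM to 92 uM) as positive control.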

The target in assay [18] is Alpha-galactosidase A (Homo sapiens) (UniProt P06280). The experiment in a line: Counterscreen for Glucocerebrosidase Inhibitors: qHTS Assay for Human alpha-Galactosidase at pH 4.5 (AID 992). The method, boiled down: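 Each compound is preincubated briefly with 2 nM enzyme before substrate addition (80 uM); plates then sit 20 min at ambient temperature, are quenched with 1M NaOH/1M glycine, and read fluorometrically.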
Chain of Alpha-galactosidase A (Homo sapiens) (P06280 whole entry, looked up): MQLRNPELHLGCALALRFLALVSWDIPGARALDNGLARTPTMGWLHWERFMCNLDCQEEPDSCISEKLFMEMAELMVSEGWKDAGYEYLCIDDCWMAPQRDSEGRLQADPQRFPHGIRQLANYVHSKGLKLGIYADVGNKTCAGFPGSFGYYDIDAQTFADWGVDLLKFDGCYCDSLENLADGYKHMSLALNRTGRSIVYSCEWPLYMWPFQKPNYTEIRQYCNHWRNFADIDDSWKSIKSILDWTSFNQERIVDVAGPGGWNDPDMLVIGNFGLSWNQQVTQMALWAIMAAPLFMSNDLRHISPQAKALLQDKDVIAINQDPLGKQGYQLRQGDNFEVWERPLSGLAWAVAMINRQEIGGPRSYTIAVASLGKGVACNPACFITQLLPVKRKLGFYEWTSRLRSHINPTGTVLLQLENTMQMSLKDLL
Background: Counterscreens check selectivity or assay interference.

The nature of assay [19]: Cell Viability - LYMP2-019 (AID 973). The essentials: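 AC50 values come from Hill-equation modelling of qHTS concentration-response curves, where viability is measured as luciferase-based ATP luminescence in the lymphoblastoid line after 24 hr compound exposure in complete culture medium.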
A short description of assay [20]: Cell Viability - LYMP2-025 (AID 976).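 Also: series mostly up to about 92 µM; cells exposed to compound for 24 h at 37 °C.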 The essentials: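 Luminescent ATP readout after 24 hr treatment of a human lymphoblastoid line (LYMP2-025, 2500 cells/well, 37 C). Reagent developed 30 min at room temperature; AC50 fitted with the Hill equation.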

Records with an inconclusive call do not appear. Activity calls are given as the source filed them. Calls follow the shape of the dose curve; as a rule, active = well fitted curve in the direction sought with a large enough effect; inconclusive = small, poorly fitted or top-dose-only effect, or another doubt; inactive = no such curve, though single readings can be large; an effect the other way counts as inactive or inconclusive.

With `N=C1N=C(N)c2cc3ccccc3cc21`, the Potency is 39.8 µM (active) in assay [1]; 39.8 µM (active) in assay [2]; 50.1 µM (active) in assay [3]; 39.8 µM (active) in assay [4]; 39.8 µM (active) in [5]; 39.8 µM (active) in assay [6]. Moreover, the Potency was 50.1 µM (active) in assay [7]; 39.8 µM (active) in [8]; 39.8 µM (active) in [9]; 39.8 µM (active) in assay [10]; 39.8 µM (active) in [11]; 39.8 µM (active) in [12]. Moreover, the Potency in assay [13], in assay [14], in assay [15], in assay [16] and in [17] was 39.8 µM (active) each time.

For the molecule `Cn1c(=O)c2[nH]c(-c3ccccc3)nc2n(C)c1=O`, the molecule was called inactive in assay [18].

As to `CN(C)c1ccc(N=NS(=O)(=O)O)cc1`, the Potency result in assay [1], in assay [2], in assay [3], in assay [4], in assay [19] and in assay [5] was “inactive” each time. The Potency result in assay [6], in [20], in assay [7], in assay [8], in assay [9] and in assay [10] was “inactive” in each case. Besides, the Potency result in [11], in assay [12], in [13], in [14], in assay [15] and in [16] was “inactive” in each case. Also, the Potency entry in assay [17] was “inactive”.

Take `NCCO`: the Potency result in [1], in assay [2], in [3], in assay [4], in [19] and in [5] was “inactive” each time. In addition, the Potency result in [6], in assay [20], in assay [7], in [8], in assay [9] and in assay [10] was “inactive” throughout. Also, the Potency result in [11], in assay [12], in assay [13], in assay [14], in assay [15] and in assay [16] was “inactive” in each case. Further, the Potency entry in assay [17] was “inactive”.

`O=C1CN(/N=C/c2ccc([N+](=O)[O-])o2)C(=O)N1`: the Potency entry in [20], in [11] and in assay [15] was “inactive” in each case.

As for `O=C(O)c1cc(O)c(O)c(O)c1`, the Potency entry in assay [1], in assay [2], in [3], in assay [4], in assay [19] and in [5] was “inactive” in each case. Further, the Potency result in assay [6], in assay [7], in assay [8], in assay [9], in [10] and in assay [11] was “inactive” throughout. In addition, the Potency entry in assay [12], in assay [13], in assay [14], in assay [15], in assay [16] and in assay [17] was “inactive” throughout.

Regarding `Nc1ccc(O)c([N+](=O)[O-])c1`, the Potency result in [1], in [2], in assay [4], in assay [5], in assay [6] and in assay [20] was “inactive” in each case. Also, the Potency entry in assay [7], in assay [8], in [9], in [10], in assay [11] and in assay [12] was “inactive” in each case. In addition, the Potency result in assay [13], in assay [14], in [15], in assay [16] and in assay [17] was “inactive” each time.

As for `Oc1ccccc1O`, the Potency entry in assay [4], in [19], in assay [6], in assay [20], in assay [8] and in assay [9] was “inactive” in each case. The Potency entry in assay [13] is “inactive”.

Take `CCCCCCCCCCCCCCCCCC(=O)O`: the Potency result in assay [1], in assay [2], in [3], in assay [4], in assay [19] and in assay [5] was “inactive” throughout. In addition, the Potency entry in assay [6], in assay [20], in [7], in assay [8], in assay [9] and in assay [10] was “inactive” in each case. In addition, the Potency result in assay [11], in assay [12], in [13], in assay [14], in [15] and in assay [16] was “inactive” in each case. Further, the Potency result in [17] was “inactive”.

Regarding `COc1cc(OC)c(/C=C2/C(=O)Nc3ccccc32)c(OC)c1`, in assay [18], the molecule was called inactive.

For the molecule `S=c1[nH]c2ccccc2s1`, the Potency entry in assay [1], in assay [2], in assay [3], in [4], in assay [19] and in [5] was “inactive” throughout. For the same molecule, the Potency entry in assay [6], in [20], in assay [7], in assay [8], in assay [9] and in assay [10] was “inactive” each time. The Potency result in assay [11], in [12], in assay [13], in [14], in assay [15] and in assay [16] was “inactive” throughout. Moreover, the Potency result in [17] is “inactive”.

For `c1ccc2sc(SSc3nc4ccccc4s3)nc2c1`, the Potency entry in assay [1], in [2], in assay [3], in [4], in assay [19] and in assay [5] was “inactive” throughout. For the same molecule, the Potency result in assay [6], in assay [20], in assay [7], in assay [9], in [10] and in assay [11] was “inactive” in each case. For the same molecule, the Potency result in assay [12], in [13], in assay [14], in assay [15], in assay [16] and in [17] was “inactive” in each case.

`Nc1nc2ccc([N+](=O)[O-])cc2s1`: the Potency result in assay [1], in assay [2], in [3], in [4], in assay [19] and in [5] was “inactive” throughout. Moreover, the Potency entry in assay [6], in assay [20], in assay [7], in [8], in assay [9] and in assay [11] was “inactive” throughout. In addition, the Potency entry in assay [12], in assay [13], in assay [14], in [15], in [16] and in assay [17] was “inactive” in each case.

For `CN1CCC[C@H]1c1cccnc1`, the Potency entry in [1], in [2], in assay [3], in assay [4], in assay [19] and in [5] was “inactive” in each case. Also, the Potency result in assay [6], in assay [20], in assay [7], in assay [8], in [9] and in assay [10] was “inactive” each time. Also, the Potency result in [11], in assay [12], in assay [13], in assay [14], in [15] and in [16] was “inactive” each time. Moreover, the Potency result in [17] was “inactive”.

Take `CC(C)NCC(O)COc1cccc2ccccc12` (stereo not drawn): the Potency entry in assay [2], in assay [3], in assay [4], in [19], in assay [5] and in assay [6] was “inactive” each time. In addition, the Potency result in assay [20], in assay [7], in assay [8], in assay [9], in assay [10] and in assay [11] was “inactive” each time. Besides, the Potency result in assay [12], in [13], in assay [14], in [15], in assay [16] and in assay [17] was “inactive” in each case.

These data come from PubChem BioAssay (NCATS).
